Measured values as given in PubChem BioAssay (EPA / NIEHS).
Records with an inconclusive call do not appear. Activity calls are given as the source filed them. The calls were made as follows, unless noted: active = hit-call score of the fitted dose curve at least 0.9, where 1 is the maximum; inactive = score below 0.9.

Assays:
[1] = CCTE_Shafer_MEA_acute_per_burst_spike_number_mean: CCTE's Neural Acute Assay for Average Number of Spikes Per Burst, Shafer Lab (AID 2284015);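 also: hits are decreases in mean spikes per burst versus baseline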
Outline: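 Percent change in mean spikes per single-electrode burst is compared between a 40 min baseline and a 40 min recording with compound (0.03-40 uM). Cultures were rat cortical neurons on MEA plates at DIV 13 or 15, recorded at 37 C, with DMSO as the negative control.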

[2] = CCTE_Shafer_MEA_acute_interburst_interval_mean: CCTE's Neural Acute Assay for Mean Interburst Interval, Shafer Lab (AID 2284016);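 also: percent change of mean interburst interval versus each well's own pre-dose baseline; curves fitted for decrease in interburst interval relative to DMSO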
Outline: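 Percent change in mean single-electrode interburst interval was calculated per well from 40 min recordings before and after compound (0.03-40 uM). Recordings were made at 37 C on rat cortical cultures at DIV 13 or 15, with spikes detected at 8x rms threshold.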

[3] = CCTE_Shafer_MEA_acute_burst_percentage_mean: CCTE's Neural Acute Assay for Percentage of Spikes in a Burst, Shafer Lab (AID 2284017)
Outline: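 Well-level mean burst percentage from a 40-min recording after compound (0.03-40 uM) expressed as percent change from a 40-min baseline at 37C. Cultures: primary rat cortical neurons on MEA, dosed on DIV 13 or 15; fitted downward relative to DMSO.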

[4] = CCTE_Shafer_MEA_acute_burst_percentage_std: CCTE's Neural Acute Assay for Standard Deviation of Burst Percentage, Shafer Lab (AID 2284018);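 also: fitted in the negative direction so actives lower burst percentage SD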
Outline: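 Rat primary cortical neurons on 48-well MEAs, DIV 13 or 15, 37 C. 40-min baseline then 40-min recording with compound (0.03-40 uM); well-level SD of per-electrode burst spike percentage, expressed as percent change from baseline.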

[5] = CCTE_Shafer_MEA_acute_per_network_burst_spike_number_mean: CCTE's Neural Acute Assay for Average Number of Spikes in a Network Burst, Shafer Lab (AID 2284019)
Procedure: (§1) CCTE_Shafer_MEA_acute assay is conducted using Axion Biosystems 48 well microelectrode array (MEA) plates and Maestro recording system. Each well of the MEA plate contains a grid of 16 microelectrodes embedded in the culture surface. Electrically active cells, such as neurons, can be cultured over the electrodes, and electrical activity in these cells can be recorded extracellularly. The spontaneous firing of neurons is captured from each electrode on a microsecond timescale providing both temporally and spatially precise data. […] The CCTE_Shafer_MEA_acute assay uses primary cultures of rat cortical neurons. […] The recordings before and after chemical treatment are used to calculate a percent change in the mean number of spikes in a network burst in each well.Data from the assay component CCTE_Shafer_MEA_acute_per_network_burst_spike_number_mean was analyzed into 1 assay endpoint. This assay endpoint, CCTE_Shafer_MEA_acute_per_network_burst_spike_number_mean, was analyzed in the negative analysis fitting direction relative to DMSO as the negative control and baseline of activity. […]
Spontaneous activity in the cortical cultures was recorded using an Axion Biosystems Maestro 768 channel amplifier and Axion Integrated Studios (AxIS) v1.8 (or later) software. […] Any electrodes with rms noise levels greater than 5 uV were grounded (e.g., no data were recorded). […]

[6] = CCTE_Shafer_MEA_acute_per_network_burst_spike_number_std: CCTE's Neural Acute Assay for Standard Deviation of Number of Spikes in a Network Burst, Shafer Lab (AID 2284020);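 also: fitted for decrease in spike-number SD versus DMSO so actives lower it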
Outline: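 Rat primary cortical neurons on 48-well MEA (16 electrodes/well), treated DIV 13 or 15 at 0.03-40 uM, ≥3 wells per compound. 40 min recordings at 37 C before and after dosing; value is percent change in network-burst spike-number SD, negative direction vs DMSO.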

[7] = CCTE_Shafer_MEA_acute_per_network_burst_electrodes_number_mean: CCTE's Neural Acute Assay for Mean Number of Electrodes in a Network Burst, Shafer Lab (AID 2284021);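 also: curves fitted for decreases only so hits reduce electrodes per burst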
Outline: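 Readout: % change in mean electrodes active per network burst, post- vs pre-treatment, each well. Spikes detected at 8x rms noise after 300-5000 Hz band-pass; rat cortical cultures, DIV 13/15, compounds 0.03-40 uM, DMSO baseline.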

[8] = CCTE_Shafer_MEA_acute_network_burst_percentage: CCTE's Neural Acute Assay for Percentage of Network Bursts, Shafer Lab (AID 2284022);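 also: curves fitted for loss so actives lower network burst percentage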
Outline: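 Rat cortical cultures, DIV 13/15; 20 min equilibration, 40 min baseline, compound 0.03-40 uM, 40 min recording, 37 C. Spikes: 300-5000 Hz band-pass, threshold 8x rms noise. Readout: % change in network-burst spike fraction; loss direction vs DMSO.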

[9] = CCTE_Shafer_MEA_acute_cross_correlation_area: CCTE's Neural Acute Assay for Area of Cross Correlation, Shafer Lab (AID 2284024);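 also: area under pooled inter-electrode spike cross-correlation near zero lag as percent change from own baseline; curves fitted for loss of cross-correlation area so actives lower synchrony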
Procedure: as §1, with “cross correlation area” for “mean number of spikes in a network burst”, “CCTE_Shafer_MEA_acute_cross_correlation_area” for “CCTE_Shafer_MEA_acute_per_network_burst_spike_number_mean”, “CCTE_Shafer_MEA_acute_cross_correlation_area,” for “CCTE_Shafer_MEA_acute_per_network_burst_spike_number_mean,”
Spontaneous activity in the cortical cultures was recorded using an Axion Biosystems Maestro 768 channel amplifier and Axion Integrated Studios (AxIS) v1.8 (or later) software. […] Any electrodes with rms noise levels greater than 5 uV were grounded (e.g., no data were recorded). […] Baseline activity (40 min) was recorded before the addition of each compound. […]

[10] = molecular target: Estrogen receptor (Homo sapiens) (UniProt P03372); experiment: CCTE_Deisenroth_AIME_96WELL_LUC_Active: CCTE's 96-well Estrogen Receptor Transactivation Assay with AIME metabolic competence (ERTA luciferase; metabolism positive), Deisenroth Lab (AID 2284023; active = hit-call score of the fitted dose curve at least 0.9, where 1 is the maximum)
Estrogen receptor (Homo sapiens), sequence (P03372 whole entry, looked up): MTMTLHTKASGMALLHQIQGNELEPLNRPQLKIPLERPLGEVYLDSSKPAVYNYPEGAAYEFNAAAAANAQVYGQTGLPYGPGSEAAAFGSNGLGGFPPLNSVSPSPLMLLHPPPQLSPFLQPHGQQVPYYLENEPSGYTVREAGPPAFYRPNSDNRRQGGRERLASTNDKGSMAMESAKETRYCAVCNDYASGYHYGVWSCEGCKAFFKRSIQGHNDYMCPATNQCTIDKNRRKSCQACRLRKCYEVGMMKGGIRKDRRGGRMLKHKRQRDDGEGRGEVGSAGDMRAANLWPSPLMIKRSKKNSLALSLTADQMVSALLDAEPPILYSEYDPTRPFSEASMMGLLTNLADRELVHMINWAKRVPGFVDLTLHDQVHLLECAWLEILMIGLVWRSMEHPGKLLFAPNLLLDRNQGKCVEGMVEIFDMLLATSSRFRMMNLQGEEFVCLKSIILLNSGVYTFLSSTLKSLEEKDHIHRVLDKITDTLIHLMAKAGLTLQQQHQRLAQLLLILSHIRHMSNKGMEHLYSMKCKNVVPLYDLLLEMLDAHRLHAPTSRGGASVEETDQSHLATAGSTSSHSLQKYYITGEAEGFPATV
Outline: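 Chemicals pre-incubated 2 h with alginate-immobilized phenobarbital/beta-naphthoflavone-induced male Sprague Dawley rat liver S9, then medium transferred to VM7Luc4E2 cells for 24 h luciferase read-out. 10-point series 0.002 - 200 uM; fitted relative to 17beta-estradiol.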

SMILES	outcome [1]	outcome [2]	outcome [3]	outcome [4]	outcome [5]	outcome [6]	outcome [7]	outcome [8]	AC50 [9]	AC50 [10]	outcome [9]
CCCCC(CC)COP(=O)(O)OCC(CC)CCCC (centres undefined)	inactive	inactive	inactive	inactive	inactive	inactive	inactive	inactive	8.23 nM (active)	–	–
C#C[C@]1(O)CC[C@H]2[C@@H]3CCc4cc(OC)ccc4[C@H]3CC[C@@]21C	–	–	–	–	–	–	–	–	–	0.1 nM (active)	–
CCCCCCOC(=O)c1ccccc1O	inactive	inactive	inactive	inactive	inactive	inactive	inactive	inactive	–	–	inactive
